Screen size: about 5,500 compounds; about 2,000 (36%) were called active. Inconclusive results (about 18%) are left out. The list shows a part of the results. A number with no mark means an inactive call. Cut-off read from the data, not from the text of the source: active = normalized growth mostly below about 0.91 (no sharp cut-off); inconclusive = no clear call, values can overlap the other calls; inactive = mostly above about 0.92.

A short description of the assay: chemical genetic growth profiling, strain panel (AID 1159580).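 Note: tested at 20 µM; growth read once vehicle control cultures reached saturation at 30 °C; 1 = growth at the plate median or of vehicle wells.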 The following applies: growth OD.
Where [1] appears, read: S. cerevisiae deletion strains, locus YHR030C, strain SLT2, stronger effect = lower value.
Setting [2] is: S. cerevisiae deletion strains, locus YAL013W, strain DEP1, stronger effect = lower value.
Setting [3] is: S. cerevisiae deletion strains, locus YBR229C, strain ROT2, stronger effect = lower value.
The mark [4] stands for this setting: S. cerevisiae deletion strains, locus YDL101C, strain DUN1, stronger effect = lower value.
Where [5] appears, read: S. cerevisiae deletion strains, locus YDR150W, strain NUM1, stronger effect = lower value.
Where [6] appears, read: S. cerevisiae deletion strains, locus YEL061C, strain CIN8, stronger effect = lower value.
The mark [7] stands for this setting: S. cerevisiae deletion strains, locus YGR078C, strain PAC10, stronger effect = lower value.
Setting [8] is: S. cerevisiae deletion strains, locus YHR087W, strain rtc3, stronger effect = lower value.
Where [9] appears, read: S. cerevisiae deletion strains, locus YJR043C, strain POL32, stronger effect = lower value.
The mark [10] stands for this setting: S. cerevisiae deletion strains, locus YJR075W, strain HOC1, stronger effect = lower value.
The mark [11] stands for this setting: S. cerevisiae deletion strains, locus YLR039C, strain RIC1, stronger effect = lower value.
Setting [12] is: S. cerevisiae deletion strains, locus YLR058C, strain SHM2 (second series), stronger effect = lower value.
[13] abbreviates: S. cerevisiae deletion strains, locus YLR085C, strain ARP6, stronger effect = lower value.
Where [14] appears, read: S. cerevisiae deletion strains, locus YLR262C, strain YPT6, stronger effect = lower value.
[15] abbreviates: S. cerevisiae deletion strains, locus YML094W, strain GIM5, stronger effect = lower value.
Where [16] appears, read: S. cerevisiae deletion strains, locus YMR219W, strain ESC1, stronger effect = lower value.
Where [17] appears, read: S. cerevisiae deletion strains, locus YNL153C, strain GIM3, stronger effect = lower value.
The mark [18] stands for this setting: S. cerevisiae deletion strains, locus YNL298W, strain CLA4 (second series), stronger effect = lower value.
Where [19] appears, read: S. cerevisiae deletion strains, locus YNL322C, strain KRE1, stronger effect = lower value.
Setting [20] is: S. cerevisiae deletion strains, locus YNR030W, strain Alg12, stronger effect = lower value.
The mark [21] stands for this setting: S. cerevisiae deletion strains, locus YPL055C, strain LGE1, stronger effect = lower value.
Where [22] appears, read: S. cerevisiae deletion strains, locus YPL241C, strain CIN2, stronger effect = lower value.
Setting [23] is: S. cerevisiae deletion strains, locus YPR135W, strain CTF4, stronger effect = lower value.

For `C[C@]12CCc3occc3C1CC[C@@]13C[C@@H](CCC12)[C@@](O)(CO)C3` (stereo partly specified), the normalized growth was 0.934 under setting [1]; 0.961 (S. cerevisiae deletion strains, locus YHR079C, strain IRE1, stronger effect = lower value); 0.948 (S. cerevisiae deletion strains, locus YJL095W, strain BCK1, stronger effect = lower value); 0.909 (S. cerevisiae deletion strains, locus YJR066W, strain TOR1, stronger effect = lower value); 0.873 (S. cerevisiae deletion strains, locus YLR113W, strain HOG1, stronger effect = lower value); 0.91 (S. cerevisiae deletion strains, locus YNL183C, strain NPR1, stronger effect = lower value). Besides, the normalized growth was 0.911 (S. cerevisiae deletion strains, locus YOR231W, strain MKK1, stronger effect = lower value) and 0.924 (S. cerevisiae deletion strains, locus YPL256C, strain CLN2, stronger effect = lower value).

Turning to `Nc1ccc(Sc2cc(Cl)ccc2Cl)nc1`, the normalized growth reads like this: under setting [2], 0.947; under setting [3], 0.906 (active); (S. cerevisiae deletion strains, locus YCL061C, strain MRC1, stronger effect = lower value) 0.958; under setting [4], 0.963; under setting [5], 0.843; under setting [6], 0.916. Also, the normalized growth is, setting by setting: under setting [7], 0.911 (active); under setting [1], 0.341 (active); under setting [8], 0.898 (active); (S. cerevisiae deletion strains, locus YJL187C, strain SWE1, stronger effect = lower value) 0.928 (active); under setting [9], 0.932; under setting [10], 0.827 (active). For the same compound, the normalized growth runs as follows: (S. cerevisiae deletion strains, locus YKL190W, strain CNB1, stronger effect = lower value) 0.762 (active); under setting [11], 0.398 (active); under setting [12], 0.929 (active); under setting [13], 0.383 (active); under setting [14], 0.348 (active); under setting [15], 0.828 (active). The normalized growth runs as follows: under setting [16], 0.958; (S. cerevisiae deletion strains, locus YMR307W, strain GAS1, stronger effect = lower value) 0.454 (active); under setting [17], 0.934; under setting [18], 0.781 (active); under setting [19], 0.97; under setting [20], 0.785 (active). Besides, the normalized growth reads like this: (S. cerevisiae deletion strains, locus YOL006C, strain TOP1, stronger effect = lower value) 0.594 (active); under setting [21], 0.99; under setting [22], 0.737 (active); under setting [23], 0.497 (active).

Regarding `Cc1noc(C)c1C(=O)N1CCOCC1`, the normalized growth under setting [2] is 1; the normalized growth under setting [3] is 0.998; the normalized growth under setting [4] was 1; the normalized growth under setting [5] is 0.971; the normalized growth under setting [6] was 1.01; the normalized growth under setting [7] was 1. Moreover, the normalized growth runs as follows: under setting [1], 1.07; under setting [8], 1; under setting [9], 1; under setting [10], 1; under setting [11], 1.03; under setting [12], 1. In addition, the normalized growth runs as follows: under setting [13], 1.04; under setting [14], 1.01; under setting [15], 1.02; under setting [16], 0.993; (S. cerevisiae deletion strains, locus YMR263W, strain SAP30, stronger effect = lower value) 0.982; under setting [17], 0.996. Further, the normalized growth under setting [18] is 1.02; the normalized growth under setting [19] was 0.995; the normalized growth under setting [20] was 1.02; the normalized growth under setting [21] is 1; the normalized growth under setting [22] is 1.06; the normalized growth under setting [23] was 1.02. The normalized growth (S. cerevisiae strains, strain wild type, stronger effect = lower value) was 1.01.
